Test systems include UACC-62 melanoma; SNB-75 CNS; SNB-19 CNS; U251 CNS; PC-3 prostate; SK-MEL-5 melanoma; LOX IMVI melanoma; SK-MEL-28 melanoma; EKVX NSCLC; SN12C renal; UO-31 renal; ACHN renal; CAKI-1 renal; A498 renal; MOLT-4 leukemia; TK-10 renal; HT29 colon; SK-MEL-2 melanoma; CCRF-CEM leukemia.
What all share (experiment): NCI-60 one-dose screen, 48 h (100 = growth as untreated, 0 = no growth, -100 = all killed)
What all share (conditions): 10 µM unless noted

Several values for one entry are separate records, joined by “and”; a condition that tells them apart may be missing. Equal values may be shown once. About 83,000 compounds went through this panel and 20% of them were active in at least one assay; those are over-represented in the sample as a whole.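 Plates (96-well) were seeded with cells, treated with compound at one concentration, and incubated for 48 hours before percent growth was determined.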 Activity calls are given as the source filed them. The calls were made as follows: active = growth percent below 10; inactive = the rest.

For `O=[N+]([O-])c1cccc(-c2ncnc(-c3cccc([N+](=O)[O-])c3)n2)c1`, the growth in the assay with UACC-62 melanoma was 53.2% [100 µM] (inactive) and 0.549% [100 µM] (active).

Turning to `Cc1cc(N2CCCC2)c([N+](=O)[O-])cc1[N+](=O)[O-]`, the growth with UACC-62 melanoma is 64.5% [100 µM] (inactive) and 32.1% [100 µM] (inactive).

For `CCOc1cc2c(cc1O)C(=O)C[C@@H]1[C@@H]2CC[C@]2(C)[C@@H](O)CC[C@@H]12`, the growth in the assay with UACC-62 melanoma is 13.5% [100 µM] (inactive) and 0.709% [100 µM] (active).

As to `O=c1c(-c2ccc3c(c2)OCO3)coc2c3c(ccc12)OCO3`, the growth in the assay with UACC-62 melanoma is 49.2% [100 µM] (inactive) and -100% [100 µM] (active).

Take `O=C1NC(=O)C(CSc2ccccc2)(c2ccccc2)N1` (stereo unspecified): the growth was 83.9% (inactive) with SNB-75 CNS; 113% (inactive) in the assay with SNB-19 CNS; 96.7% (inactive) with U251 CNS; 88.9% (inactive) with PC-3 prostate; 92.6% (inactive) in the assay with SK-MEL-5 melanoma; 101% (inactive) in the assay on UACC-62 melanoma. Further, the growth with LOX IMVI melanoma was 89.6% (inactive); in the assay with SK-MEL-28 melanoma, 112% (inactive); in the assay with EKVX NSCLC, 110% (inactive); with SN12C renal, 103% (inactive); in the assay with UO-31 renal it was 88.9% (inactive); in the assay with ACHN renal it was 101% (inactive). Moreover, the growth in the assay on CAKI-1 renal is 87.7% (inactive); with A498 renal it was 122% (inactive); in the assay on MOLT-4 leukemia, 97.8% (inactive).

`Cc1cc2c3c(nc4ccccc42)C(=O)c2cccnc2-c3n1`: the growth was -89.9% [100 µM] (active) and -100% [100 µM] (active) with UACC-62 melanoma; -10.8% [100 µM] (active) and -100% [100 µM] (active) in the assay on TK-10 renal.

On to `CC1(C)N=C(N)N=C(N)N1c1cccc(OCCOc2cccc([N+](=O)[O-])c2)c1`, for which the growth in the assay on HT29 colon is 15.4% (inactive); in the assay with SNB-75 CNS, 51.8% (inactive); in the assay with SNB-19 CNS, 53.9% (inactive); with SK-MEL-5 melanoma, 70.5% (inactive); in the assay on UACC-62 melanoma it was 39.6% (inactive); with LOX IMVI melanoma, 20.1% (inactive). For the same compound, the growth is 56% (inactive) in the assay on SK-MEL-28 melanoma; 39.4% (inactive) with SK-MEL-2 melanoma; 28.8% (inactive) in the assay on SN12C renal; 78.4% (inactive) in the assay on UO-31 renal; 71.8% (inactive) in the assay on TK-10 renal; 89.9% (inactive) in the assay on ACHN renal. Also, the growth with CAKI-1 renal is 90.1% (inactive); in the assay with A498 renal, 91% (inactive); with CCRF-CEM leukemia it was 29.7% (inactive); in the assay with MOLT-4 leukemia, 26% (inactive).

Turning to `COC(=O)c1cc(-c2ccc(C)cc2)n(C(=O)CSc2nc3sc(C(N)=O)c(C)c3c(=O)n2Cc2ccccc2)n1`, the growth is 115% (inactive) with HT29 colon; 83.3% (inactive) in the assay with SNB-75 CNS; 102% (inactive) with U251 CNS; 86.1% (inactive) with PC-3 prostate; 112% (inactive) in the assay on SK-MEL-28 melanoma; 110% (inactive) in the assay with SK-MEL-2 melanoma. Moreover, the growth was 87.5% (inactive) with UO-31 renal; 106% (inactive) in the assay with TK-10 renal; 98.8% (inactive) in the assay with ACHN renal; 97.7% (inactive) in the assay with CAKI-1 renal; -32.1% (active) in the assay on A498 renal; 93.2% (inactive) in the assay on CCRF-CEM leukemia. In addition, in the assay with MOLT-4 leukemia, the growth is 95.1% (inactive).

Regarding `CC#CC#C/C=C1\C=CC2(OC=CC2OC(C)=O)O1` (stereo unspecified), the growth in the assay with UACC-62 melanoma is -87% [100 µM] (active) and -100% [100 µM] (active); in the assay on TK-10 renal it was -20.2% [100 µM] (active) and -81% [100 µM] (active).

As for `C[C@]12CC[C@@H]3c4cc(Br)c(O)c(Br)c4CC[C@H]3[C@@H]1CC(Br)C2=O` (stereo partly specified), the growth with UACC-62 melanoma is -79.5% [100 µM] (active) and -97.9% [100 µM] (active); with TK-10 renal, -93.2% [100 µM] (active) and -97.6% [100 µM] (active).

`Cc1cc[n+](CCc2ccccc2)cc1`: the growth in the assay with U251 CNS is 97.2% (inactive); in the assay on SK-MEL-5 melanoma it was 92.7% (inactive); in the assay with SK-MEL-2 melanoma it was 107% (inactive); in the assay on EKVX NSCLC, 80.6% (inactive).

Turning to `CC(=O)OCC1=C(C)C[C@H]([C@@H](COC(C)=O)C2CCC3C4C[C@H]5O[C@]56CC=CC(=O)[C@]6(C)C4CC[C@@]32C)OC1=O` (stereo partly specified), the growth was -91% [50 µM] (active) and -99.6% [50 µM] (active) in the assay on UACC-62 melanoma; -97.1% [50 µM] (active) and -100% [50 µM] (active) in the assay with TK-10 renal.

In the case of `COC(=O)CCC(=O)c1ccccc1`, the growth in the assay on HT29 colon is 105% (inactive); with SNB-75 CNS, 117% (inactive); with U251 CNS, 100% (inactive); with PC-3 prostate it was 117% (inactive); with SK-MEL-5 melanoma, 130% (inactive); in the assay with UACC-62 melanoma, 104% (inactive). Moreover, the growth in the assay with SK-MEL-28 melanoma is 108% (inactive); with SK-MEL-2 melanoma, 110% (inactive); in the assay on EKVX NSCLC, 89.7% (inactive); in the assay with UO-31 renal, 118% (inactive); in the assay on TK-10 renal, 118% (inactive); in the assay with ACHN renal, 106% (inactive). Moreover, the growth in the assay on CAKI-1 renal is 96.8% (inactive); in the assay on A498 renal it was 112% (inactive); in the assay on CCRF-CEM leukemia, 101% (inactive); with MOLT-4 leukemia, 101% (inactive).

On to `N#Cc1c(SCc2ccccc2)nc(-c2ccccc2)[nH]c1=S`, for which the growth in the assay on UACC-62 melanoma is -44.7% [100 µM] (active) and 1.92% [100 µM] (active); in the assay with TK-10 renal, 9.89% [100 µM] (active) and 3.82% [100 µM] (active).

For `COc1ccc2c3c(c(=O)n(C)c2c1OC)C=CC(C)(C)O3`, the growth in the assay on UACC-62 melanoma was 0.949% [100 µM] (active) and 6.15% [100 µM] (active); in the assay with TK-10 renal, 8.86% [100 µM] (active) and 15% [100 µM] (inactive).

Take `CC(C)(C)[Si](C)(C)OC1[C@@H](COC(=O)NC(=O)CCl)O[C@@H](n2cnc3c(N)ncnc32)[C@H]1O[Si](C)(C)C(C)(C)C` (stereo partly specified): the growth with HT29 colon is 32.3% (inactive); with SNB-75 CNS, 101% (inactive); in the assay with U251 CNS, 53.2% (inactive); in the assay on PC-3 prostate, -59.9% (active); in the assay on SK-MEL-5 melanoma, 61.4% (inactive); in the assay on UACC-62 melanoma, 75.2% (inactive). The growth in the assay on LOX IMVI melanoma is -94% (active); with SK-MEL-28 melanoma it was 71.8% (inactive); with SN12C renal it was -47.5% (active); in the assay with UO-31 renal, 20% (inactive); with ACHN renal, 61.4% (inactive); in the assay on CAKI-1 renal it was 19.3% (inactive). The growth in the assay on A498 renal is 105% (inactive); in the assay with CCRF-CEM leukemia it was -48.6% (active); in the assay on MOLT-4 leukemia, -54.7% (active).

In the case of `O=c1c2ncn(C3CCCCO3)c2n(-c2ccccc2)c(=S)n1-c1ccccc1` (stereo unspecified), the growth in the assay with UACC-62 melanoma was 18.7% [100 µM] (inactive) and 4.84% [100 µM] (active); with TK-10 renal, 20.1% [100 µM] (inactive) and 23.9% [100 µM] (inactive).

For the compound `C=C1C(=O)OC2C1CC(O)/C(C)=C\CCC1(C)OC21` (stereo unspecified), the growth in the assay with UACC-62 melanoma was 68.9% [100 µM] (inactive) and -86% [100 µM] (active); with TK-10 renal it was 76.7% [100 µM] (inactive) and -65% [100 µM] (active).

As to `N#CC1=C(N)OC(c2cccc([N+](=O)[O-])c2)C1(C#N)C#N` (stereo unspecified), the growth in the assay on UACC-62 melanoma was -52.1% [100 µM] (active) and -93.7% [100 µM] (active); with TK-10 renal it was -66.6% [100 µM] (active) and -87.5% [100 µM] (active).

The record behind these values is PubChem BioAssay (NCI).
